From PubChem BioAssay (Tox21) come the findings set out here.

“And” between values parts separate entries of the source, which are not always exact repeats. Identical values can stand only once. Unmarked numbers belong to inactive results. Inconclusive results are not listed. The source made the active and inactive calls. Unless noted, calls come from the whole dose curve; as a rule, active = well fitted curve in the direction sought with a large enough effect in the repeat runs; inconclusive = weak or mixed curves; inactive = no such curve, though single readings can be large; an effect the other way counts as inactive or inconclusive.

Experiment [1] can be described thus: qHTS assay to test for compound auto fluorescence at 535 nm (green) in HEK293 cells (AID 720680).
Experiment [2] in a line: qHTS assay to test for compound auto fluorescence at 590 nm (red) in HEK293 cell free culture (AID 720683). The essentials: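 Tox21 10K library compounds were pinned into cell-free DMEM with 10% FBS and fluorescence was read at excitation 540 nm. Activity is expressed as Rose Bengal sodium equivalency.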
Experiment [3] in a line: qHTS assay to test for compound auto fluorescence at 590 nm (red) in HepG2 cell free culture (AID 720684). An outline of the steps:
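Ex 540 / Em 590 nm read of compound in cell-free MEM (10% FBS). Rose Bengal sodium reference.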

Experiment [4] in a line: qHTS assay to test for compound auto fluorescence at 460 nm (blue) in HepG2 cell free culture (AID 720685). The essentials:
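Cell-free plates of MEM plus 10% FBS received 23 nL compound or DMSO vehicle; blue-channel (405/460 nm) intensity scored against triamterene as reference fluorophore.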

Experiment [5] can be described thus: qHTS assay to test for compound auto fluorescence at 535 nm (green) in HepG2 cell free culture (AID 720686).
Experiment [6] is described as follows: qHTS assay to test for compound auto fluorescence at 460 nm (blue) in HepG2 cells (AID 720687). The essentials: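 Cells (2,000/well in MEM with 10% FBS) attached overnight at 37 C, then were exposed to compound or DMSO for 1 hr at 37 C, 5% CO2. Fluorescence read at Ex/Em 405/460 nm, expressed as triamterene-equivalent signal.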
Experiment [7] addresses Glucocorticoid receptor (Homo sapiens) (UniProt P04150). Put plainly: qHTS assay to identify small molecule agonists of the glucocorticoid receptor (GR) signaling pathway (AID 720691; active = well fitted activation curve with a large enough effect in the signal ratio in the repeat runs, not every such curve was filed as active; the % refers to the signal ratio). The essentials:
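Steps: seed GR-bla HeLa cells, incubate 4 h at 37 C/5% CO2; pin-transfer DMSO-dissolved compounds; incubate 18 h at 37 C; add LiveBLAzer B/G FRET substrate; after 2 h at room temperature, measure fluorescence.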

The nature of experiment [8]: qHTS assay for identifying genotoxic compounds that show differential cytotoxicity against isogenic chicken DT40 cell lines with known DNA damage response pathways - wild type cell line (AID 743012). Note: nearly all actives have a fitted effect of over 60% in size. Note: potency is the fitted concentration of half-maximal effect. The essentials: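 Cytotoxicity in repair-proficient parental chicken DT40 cells serves as the comparator for Rad54/Ku70- and Rev3-deficient lines. Cells were exposed to compounds for 40 h at 37 C/5% CO2, and ATP-based luminescence (CellTiter-Glo) measured viability.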

The nature of experiment [9]: qHTS assay for identifying genotoxic compounds that show differential cytotoxicity against isogenic chicken DT40 cell lines with known DNA damage response pathways - Rev3 mutant cell line (AID 743014). Note: nearly all actives have a fitted effect of over 55% in size. Note: potency is the fitted concentration of half-maximal effect.
The nature of experiment [10]: qHTS assay to identify small molecule antagonists of the androgen receptor (AR) signaling pathway - cell viability counter screen (AID 743033; note: nearly all actives have a fitted effect of over 45% in size; note: potency is the fitted concentration of half-maximal effect).
A short description of experiment [11]: qHTS assay to identify small molecule antagonists of the androgen receptor (AR) signaling pathway using the MDA cell line - cell viability counter screen (AID 743041; note: nearly all actives have a fitted effect of over 45% in size). An outline of the steps:
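In this qHTS counter assay, fluorescence intensity after CellTiter-Fluor addition indicated viability of MDA-kb2 AR-luc cells given compounds and R1881 for 16 h at 37C.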

Experiment [12] can be described thus: qHTS assay to identify small molecule antagonists of the glucocorticoid receptor (GR) signaling pathway - cell viability counter screen (AID 720693). Note: nearly all actives have a fitted effect of over 55% in size.
Experiment [13] is described as follows: qHTS assay for identifying genotoxic compounds that show differential cytotoxicity against isogenic chicken DT40 cell lines with known DNA damage response pathways - Rad54/Ku70 mutant cell line (AID 743015). Note: nearly all actives have a fitted effect of over 60% in size. Note: potency is the fitted concentration of half-maximal effect.
The nature of experiment [14]: qHTS assay to test for compound auto fluorescence at 535 nm (green) in HEK293 cell free culture (AID 720682). The essentials: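 Steps: dispense DMEM/10% FBS into empty wells; pin in compound or DMSO; measure fluorescence at 485/535 nm. Values are fluorescein equivalents.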
Experiment [15] has as its target Androgen receptor (Homo sapiens) (UniProt P10275). Put plainly: qHTS assay to identify small molecule antagonists of the androgen receptor (AR) signaling pathway (AID 743035; active = well fitted inhibition curve with a large enough effect in the signal ratio in the repeat runs, not every such curve was filed as active; the % refers to the signal ratio). The essentials:
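Steps: seed AR-UAS-bla GripTite HEK293 cells, incubate 4 h at 37C; pin in test compound, then add agonist R1881; incubate 16 h at 37C; add LiveBLAzer B/G FRET substrate, 2 h at room temperature; read fluorescence.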

For experiment [16] the target is unchanged. Put plainly: qHTS assay to identify small molecule agonists of the androgen receptor (AR) signaling pathway using the MDA cell line (AID 743040; note: nearly all actives have a fitted effect of over 20% in size). The essentials: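 Cell-based luciferase reporter: MDA-kb2, MMTV promoter (AR + GR response elements). 16 h compound exposure at 37C; ONE-Glo, 30 min RT, luminescence.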
Experiment [17] has the same target. Put plainly: qHTS assay to identify small molecule antagonists of the androgen receptor (AR) signaling pathway using the MDA cell line (AID 743042; note: nearly all actives have a fitted effect of over 55% in size). The essentials:
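MDA-kb2 cells (human breast carcinoma, stably carrying an MMTV-luciferase reporter responsive to AR and GR) were plated at 3,000 cells/well and preincubated 5 hr at 37C, then given compound plus R1881 agonist for 16 h. ONE-Glo luminescence was read.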

The target of experiment [18] is Glucocorticoid receptor (Homo sapiens) (UniProt P04150). Put plainly: qHTS assay to identify small molecule antagonists of the glucocorticoid receptor (GR) signaling pathway (AID 720692; active = well fitted inhibition curve with a large enough effect in the signal ratio in the repeat runs, not every such curve was filed as active; the % refers to the signal ratio; note: potency is the fitted concentration of half-maximal effect). An outline of the steps:
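Antagonism was scored as loss of dexamethasone-driven (5 nM final) reporter signal in HeLa cells bearing a glucocorticoid response element–beta-lactamase construct, after 18 h compound exposure at 37 C and 2 h FRET substrate loading.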
% is set by controls: 0 for no effect and ±100 for the full control effect.

Sequence of Androgen receptor (Homo sapiens) (P10275 whole entry, looked up): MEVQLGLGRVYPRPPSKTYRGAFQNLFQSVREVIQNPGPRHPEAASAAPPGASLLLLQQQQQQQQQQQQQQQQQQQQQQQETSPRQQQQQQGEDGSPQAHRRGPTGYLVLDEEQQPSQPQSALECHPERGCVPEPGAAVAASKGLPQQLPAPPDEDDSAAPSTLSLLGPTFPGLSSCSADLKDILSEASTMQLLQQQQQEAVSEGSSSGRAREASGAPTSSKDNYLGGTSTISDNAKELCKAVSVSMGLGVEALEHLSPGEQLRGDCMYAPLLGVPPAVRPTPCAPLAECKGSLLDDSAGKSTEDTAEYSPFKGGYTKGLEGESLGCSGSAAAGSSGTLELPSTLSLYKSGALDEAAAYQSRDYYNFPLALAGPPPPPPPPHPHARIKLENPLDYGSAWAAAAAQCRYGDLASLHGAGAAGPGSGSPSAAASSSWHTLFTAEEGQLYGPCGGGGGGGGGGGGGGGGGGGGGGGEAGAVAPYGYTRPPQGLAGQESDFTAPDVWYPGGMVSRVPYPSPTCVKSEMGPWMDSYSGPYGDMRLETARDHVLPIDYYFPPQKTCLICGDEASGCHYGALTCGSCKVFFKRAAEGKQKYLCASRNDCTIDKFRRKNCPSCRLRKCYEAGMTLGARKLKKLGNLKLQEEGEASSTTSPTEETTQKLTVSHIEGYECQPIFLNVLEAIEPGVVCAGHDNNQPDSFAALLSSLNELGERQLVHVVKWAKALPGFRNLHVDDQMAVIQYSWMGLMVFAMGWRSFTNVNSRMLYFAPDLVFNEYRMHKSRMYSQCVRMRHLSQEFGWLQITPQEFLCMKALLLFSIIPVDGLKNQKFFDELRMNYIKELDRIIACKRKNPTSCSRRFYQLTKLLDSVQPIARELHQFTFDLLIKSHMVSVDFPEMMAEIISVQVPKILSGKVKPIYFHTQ
Sequence of Glucocorticoid receptor (Homo sapiens) (P04150 whole entry, looked up): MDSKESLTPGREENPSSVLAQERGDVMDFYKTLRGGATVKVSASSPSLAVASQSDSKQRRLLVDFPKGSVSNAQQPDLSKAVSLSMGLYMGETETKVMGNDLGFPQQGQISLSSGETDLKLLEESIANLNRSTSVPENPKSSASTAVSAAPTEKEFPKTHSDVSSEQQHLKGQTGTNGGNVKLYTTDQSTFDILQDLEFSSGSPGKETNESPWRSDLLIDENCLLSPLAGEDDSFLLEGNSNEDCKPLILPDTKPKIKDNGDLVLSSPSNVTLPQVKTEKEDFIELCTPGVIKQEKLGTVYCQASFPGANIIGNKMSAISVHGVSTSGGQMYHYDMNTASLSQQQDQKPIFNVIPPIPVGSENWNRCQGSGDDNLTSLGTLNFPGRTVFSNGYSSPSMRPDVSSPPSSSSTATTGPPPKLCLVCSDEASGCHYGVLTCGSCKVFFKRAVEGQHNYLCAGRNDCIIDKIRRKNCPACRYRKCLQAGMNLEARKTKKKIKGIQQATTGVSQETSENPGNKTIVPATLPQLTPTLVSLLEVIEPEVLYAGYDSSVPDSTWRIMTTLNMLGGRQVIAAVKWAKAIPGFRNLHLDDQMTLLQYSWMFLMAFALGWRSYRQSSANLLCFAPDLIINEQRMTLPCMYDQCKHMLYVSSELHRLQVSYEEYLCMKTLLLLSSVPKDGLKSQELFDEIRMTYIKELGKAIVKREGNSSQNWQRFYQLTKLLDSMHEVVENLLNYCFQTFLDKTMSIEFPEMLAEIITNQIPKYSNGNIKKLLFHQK

Regarding `Oc1ccccc1O`, the Potency result in experiment [1], in experiment [2], in experiment [3], in experiment [4], in experiment [5] and in experiment [6] was “inactive” in each case. The Potency entry in experiment [7], in experiment [10] and in experiment [11] was “inactive” throughout. Also, the Potency in experiment [8] is 24.6 µM (active) and 30.6 µM (active); in [9], 19.6 µM (active) and 54.5 µM (active).

In the case of `Clc1nnc(Cl)c2ccccc12`, the Potency result in experiment [1], in experiment [2], in experiment [3], in experiment [4], in [5] and in experiment [6] was “inactive” in each case. Moreover, the Potency entry in experiment [7], in [12], in [13], in experiment [10] and in experiment [11] was “inactive” in each case.

Take `CCOc1ccc2ccccc2c1C(=O)N[C@@H]1C(=O)N2[C@@H]1SC(C)(C)[C@@H]2C(=O)O`: the fluorescence, % of fluorescein in experiment [1] is 0.0057% [at 18.6 µM]. The activity change in experiment [14] was 0.0527% [at 18.6 µM, hits give high values]. Further, the fluorescence, % of fluorescent control in experiment [2] is 0.0898% [at 18.6 µM]; in [4], 0.462% [at 18.6 µM]; in experiment [6], 0.172% [at 18.6 µM]. Besides, in experiment [3], the fluorescence, % of Rose Bengal was -0.0711% [at 18.6 µM]. Also, in [5], the fluorescence, % of fluorescein control was 0.0405% [at 18.6 µM]. Also, the Potency entry in [7], in experiment [12], in experiment [8], in experiment [9], in experiment [13] and in [15] was “inactive” in each case. Also, the Potency result in [11] and in experiment [17] was “inactive” throughout. Also, in experiment [16], the outcome was inactive.

For `C=CC(=O)Nc1cc2c(Nc3ccc(F)c(Cl)c3)ncnc2cc1OCCCN1CCOCC1`, the Potency entry in [1], in [14], in [2], in experiment [3], in [4] and in experiment [5] was “inactive” in each case. Further, the Potency result in experiment [6], in experiment [7] and in experiment [10] was “inactive” each time. The Potency in experiment [18] was 3.01 µM (active); in [9], 8.41 µM (active). Besides, the molecule was classed as inactive in [16].

For the molecule `Nc1cc(Cl)c(O)c(Cl)c1`, the Potency entry in experiment [1], in [14], in experiment [2], in experiment [3], in experiment [4] and in experiment [5] was “inactive” in each case. Further, the Potency entry in experiment [7], in experiment [12], in [10], in experiment [11] and in experiment [17] was “inactive” each time. In addition, the values for the Potency in experiment [8], in experiment [9] and in [13] were 10.9 µM (active), 15.4 µM (active) and 24.3 µM (active), respectively. Besides, in experiment [16], the result was inactive.

Take `O=C(O)c1cc(=O)c2ccccc2o1`: the Potency result in [1], in experiment [14], in experiment [2], in experiment [3], in experiment [4] and in [5] was “inactive” in each case. Besides, the Potency entry in experiment [6], in [7], in experiment [18], in experiment [12], in [8] and in [9] was “inactive” each time. Also, the Potency entry in experiment [13] and in experiment [10] was “inactive” in each case.

In the case of `CCOC(=O)c1ccc(C2CCC(NC[C@H](O)COc3ccc(O)c(NS(C)(=O)=O)c3)CC2)cc1` (some centres not stated), the Potency entry in experiment [1], in experiment [14], in experiment [3], in experiment [4], in experiment [5] and in experiment [6] was “inactive” throughout. Further, the Potency entry in experiment [12] and in [11] was “inactive” throughout. In addition, the Potency in [8] was 0.356 µM (active); in experiment [9], 0.1 µM (active); in [13], 0.113 µM (active); in experiment [10] it was 45.2 µM (active).

On to `CC/C=C\CCCCCO`, for which the Potency entry in experiment [1], in experiment [14], in experiment [2], in experiment [3], in [4] and in [5] was “inactive” in each case. Besides, the Potency result in experiment [7], in experiment [18], in experiment [12], in experiment [8], in [13] and in experiment [10] was “inactive” in each case. Also, the Potency result in [11] is “inactive”.

Turning to `C[C@H]1NCc2cc(-c3ccc4c(=O)c(C(=O)O)cn(C5CC5)c4c3OC(F)F)ccc21`, the Potency result in [1], in experiment [14], in experiment [2], in experiment [3], in [4] and in experiment [5] was “inactive” throughout. In addition, the Potency entry in experiment [6], in experiment [7], in [18], in [12], in [13] and in experiment [10] was “inactive” each time. Also, in experiment [11], the Potency result was “inactive”.
